Assay results: PubChem BioAssay AID686979 (National Center for Advancing Translational Sciences (NCATS), 2013)
Among all 420,000 compounds or so, about 50,000 (12%) were called active. Roughly 26% stayed inconclusive and do not appear here. This is one part of a sample in which actives are shown more often than they occur. Unmarked numbers belong to inactive results. The call rests on the fitted dose curve; in most records, active means well fitted inhibition curve with a large enough effect; inconclusive means small, poorly fitted or top-dose-only effect; inactive means flat fitted curve, though single readings scatter.

Test: qHTS for Inhibitors of human tyrosyl-DNA phosphodiesterase 1 (TDP1): qHTS in cells in presence of CPT; further: nearly all actives have a fitted effect of over 55% in size
Details: chicken DT40 Tdp1-/-;hTDP1 cells + 20 nM CPT, ATP luminescence, 48 h; series mostly up to 46.2 µM; activity change, negative = growth inhibition: at the top concentration
Description: Human tyrosyl-DNA phosphodiesterase 1 (TDP1) is a novel repair gene, and we propose to use it as a new target for anticancer drug development. TDP1 is not an essential protein, but under treatment with topoisomerase I poison (camptothecin: CPT), TDP1 works as a critical factor for cell survival. To directly identify novel TDP1 inhibitors active in a cellular environment, we have knocked-out the Tdp1 gene in chicken DT40 cells (Tdp1-/-) and generated a complemented counterpart cells that contains a stable transfection of the human TDP1 gene (Tdp1-/-;hTDP1 cells). For the primary screen, Tdp1-/-;hTDP1 cells will be exposed to small molecules in the presence or absence of CPT, and their growth kinetics will be evaluated after 48 hours by measuring ATP activity. […] The hit compounds will then be evaluated in the presence or absence of CPT using Tdp1-/- cells. […] In tertiary assays, biochemical gel-based assays will be used to assess whether the hit compounds specifically target TDP1. To this end, we have screened this cell line against the MLSMR in two primary screens. In one screen we add CPT and in the other we screen in the absence of CPT; this AID represents the screen where CPT was present. NIH Chemical Genomics Center [NCGC] NIH Molecular Libraries Probe Centers Network [MLPCN] MLPCN Grant: MH095538 Assay Submitter (PI): Yves Pommier, NCI
DT40-hTDP1 cells with 20 nM Camptothecin (add 20 microL of 1 mM CPT stock in 1 L of cell culture medium) were dispensed at 400 cells/5microL/well in tissue culture treated 1536-well white wall/solid bottom assay plates (Greiner Bio-One North America, NC, U.S.A.) using a Multidrop Combi 8 channel dispenser (Thermo Fisher, Waltham, MA, USA). 23 nL compounds and controls were transferred using the pin tool (Kalypsys, San Diego, CA, USA) to the assay plates. The assay plates were then incubated at 37 masculineC for a minimum 48 hr. Three microL of Cell Titer Glo solution was added to the plates and incubated at RT in dark for 30 min. Luminescence was read using ViewLux (Perkin Elmer) with 1 sec exposure slow speed, high gain and 2x binning.
On the % scale 0 is the no-effect control and ±100 the full control effect; potency means the concentration at half of the fitted maximal effect.

Row | SMILES | activity change, negative = growth inhibition [%] | Potency
1 | COc1ccc(C(=O)COC(=O)CNC(=O)c2cccs2)cc1Br | 6.66 | 
2 | O=c1cc(-c2ccccc2)[nH]c2cc(F)ccc12 |  | 0.92 µM (active)
3 | CC(NC(=O)Nc1ccccc1)C(c1cccs1)N1CCN(c2ccccc2)CC1 (configuration not stated) |  | 13 µM (active)
4 | COc1ccc(-c2nc(CN3CCC(C(=O)NCc4ccccc4)CC3)c(C)o2)cc1OC | -14.1 | 
5 | O=C(c1c(F)cccc1F)N1CCN(c2ncc(Br)cn2)CC1 | 20.1 | 
6 | O=C(CSc1nnc(-c2ccccc2O)o1)NC1CCCCC1 | -22.7 | 
7 | CCCN(CCC)c1c([N+](=O)[O-])c(=O)oc2ccccc12 | 28.2 | 
8 | CCN(CC)C(=O)CSc1nc2ccccc2o1 | 1.95 | 
9 | O=C(COc1ccc(Br)cc1F)NCC1(N2CCCCC2)CCCCC1 | -7.8 | 
10 | Cc1ccc(-n2ncc3c2CCCC3NC(=O)c2cnccn2)cc1C (configuration not stated) |  | 20.6 µM (active)
11 | COc1ccc(CNC(=O)C2=Cc3cccc(OC)c3OC2)cc1OC | -8.55 | 
12 | CN1CCN(C(=O)c2cnn(-c3ccccc3)c2NC(=O)c2ccc([N+](=O)[O-])cc2)CC1 | -6.48 | 
13 | O=C(O)CC(CC(=O)N1CCOCC1)c1ccccc1 (configuration not stated) | 3.43 | 
14 | OC(COc1ccccc1)Cn1cc(Br)cn1 (configuration not stated) | 5.11 | 
15 | COc1ccc(Cc2nnc(N/N=C/c3ccccc3O)[nH]c2=O)cc1OC |  | 0.0184 µM (active)
16 | CS(=O)(=O)N1CCN=C1SCc1ccc(F)cc1 | 19.6 | 
17 | CC(=O)Nc1cccc(-c2ccnc3c2CC(C)(C(=O)NCc2ccco2)O3)c1 (configuration not stated) |  | 1.03 µM (active)
18 | CN(C(=O)CSc1nnc(-c2n[nH]c3ccccc23)o1)c1ccccc1 | -24.6 | 
19 | CCNC(=O)C1(C)CCCN(C(=O)c2ccc3ccccc3n2)C1 (configuration not stated) | -17.1 | 
20 | COc1cccc(/C=C/c2ccc3ccccc3n2)c1OC(C)=O | -23.5 | 
21 | O=C(NN=Cc1ccc2c(c1)CCC2)c1ccccc1O | -23 | 
22 | O=C(O)COc1ccc(/C=N/O)cc1Br | -0.568 | 
23 | Cc1cc(C)cc(OCC(=O)Nc2c(C(=O)c3ccccc3)oc3ccccc23)c1 | -27.4 | 
24 | COC(=O)[C@@H](Cc1ccccc1)NC(=O)NCCc1ccccc1 | 0.102 | 
25 | Oc1ccc(-c2cccc(-c3ccc(O)cc3)c2)cc1 | -21.4 | 
26 | CN(C)c1ccc(-c2nnc(-c3cccnc3)o2)cc1 | -14.5 | 

Row | SMILES | activity change, negative = growth inhibition [%] | Potency
27 | COC(=O)c1sc(N2CCN(Cc3ccccc3)CC2)nc1N | 1.92 | 
28 | Cc1c(Cl)cccc1NC(=O)CCS(=O)(=O)c1ccc2c(c1)oc(=O)n2C | -7.1 | 
29 | O=C(O)C1CCCN1c1nc(Cl)ccc1[N+](=O)[O-] (configuration not stated) | 7.86 | 
30 | COc1cc(OC)c(NC(=O)c2c3c(nn2C)-c2ccccc2SC3)cc1Cl | -88.3 | 
31 | CC1(C)C(c2cccs2)=[N+]([O-])C2(CCCCC2=O)N1O (configuration not stated) | 9.95 | 
32 | O=C(CN(C(=O)c1csnn1)c1cccc(Cl)c1)NC1CCCC1 | -0.246 | 
33 | O=C(NCc1ccc2c(c1)OCO2)c1ccc2c(c1)C(=O)N(CC1CCCO1)C2=O (configuration not stated) | -4.67 | 
34 | Cc1cccc(N2C(=O)c3cccnc3C2=O)c1 | 4.51 | 
35 | CN(C)c1nc(-c2cccnc2)nc(-c2ccc(Cl)cc2)c1C#N | -57.4 | 
36 | O=S(=O)(Oc1ccccc1C(=S)N1CCOCC1)c1ccc(Cl)cc1 |  | 16.4 µM (active)
37 | CCOC(=O)N1CCN(S(=O)(=O)c2ccc(OC)cc2)CC1 | 0.194 | 
38 | CN(C)C(=O)CCc1ccc2c3c([nH]c2c1)[C@]1(CCc2ccccc2)[C@@H](C(=O)N2CCCCC2)C[C@H](CC(=O)NCCC2=CCCCC2)C(=O)N1CC3 |  | 8.2 µM (active)
39 | OC(CBr)C[n+]1cccc2cc(Br)ccc21 (configuration not stated) |  | 4.47 µM (active)
40 | CC/C(=N\NC(=O)c1c(C)nc2ccccn12)c1ccc(Cl)cc1 | -18.7 | 
41 | CCC(=O)Nc1ccc(C(=O)CSc2nnc(CNc3ccc(Cl)cc3)o2)cc1OC |  | 20.6 µM (active)
42 | Cc1[nH]c(C)c(S(=O)(=O)N2CCN(c3cccc(C(F)(F)F)c3)CC2)c1C(=O)N1CCCCC1 |  | 14.6 µM (active)
43 | CCOc1ccccc1C(=O)NC1(C(F)(F)F)C(=O)Nc2c1c(=O)[nH]c(=O)n2-c1ccc(F)cc1 (configuration not stated) | 6.4 | 
44 | Cc1ccc(NC(=O)COC(=O)CN2CCCCCC2=O)c(C)c1 | -11.8 | 
45 | CCOC(=O)N1CCN(Cc2nc(N)nc(Nc3ccc(C)cc3)n2)CC1 | -20.9 | 
46 | Cc1cc(C)c(S(=O)(=O)c2cc(F)ccc2C)c(=O)[nH]1 | 2.26 | 
47 | O=C(NCc1nnnn1-c1ccc(Cl)cc1)c1ccc2c(c1)OCO2 | -14.2 | 
48 | COc1ccc(CC(=O)OC(C)C(=O)Nc2ccc(S(N)(=O)=O)cc2)cc1 (configuration not stated) | 1.71 | 
49 | CC(=O)Nc1ccc(NC(=O)CC2CCCC2)cc1 | 0.0692 | 
50 | CN1CCN(c2ccc(CNS(=O)(=O)c3cccc(F)c3)cc2)CC1 | -2.6 | 
51 | CCN(CC)S(=O)(=O)c1ccc2[nH]c(=O)cc(C(=O)N(C)C3CCS(=O)(=O)C3)c2c1 (configuration not stated) | 3.51 | 
52 | COCC1CCCN(Cc2nc(-c3ccc4c(c3)OCO4)no2)C1 (configuration not stated) | 9.31 | 
